Measured values: the OligoGym collection

biological target: SMYD3; assay: pooled miR-30 sensor sort-seq; sequence = guide strand; conditions: shRNA
Also: reference of the scale not given here.

For TTCTTCTAAAAGTAGAATCAAA, which sensor-assay potency score (higher = more potent) is on record?
Its sensor-assay potency score (higher = more potent) is -1.27.

With TTTTCTGACACTTAGCACTACA as the sequence, how does the sensor-assay potency score (higher = more potent) read?
Its sensor-assay potency score (higher = more potent) is -0.327.

How did the sensor-assay potency score (higher = more potent) turn out when TAATATTTGACTCCAGATCATA was run?
Its sensor-assay potency score (higher = more potent) is -1.27.

Which sensor-assay potency score (higher = more potent) does the source give for TTTGTTAATATTTGACTCCAGA here?
The sensor-assay potency score (higher = more potent) was -0.278.

For TTTACCTACACAAACACGGAAC, which sensor-assay potency score (higher = more potent) is on record?
Its sensor-assay potency score (higher = more potent) is -0.662.

How did the sensor-assay potency score (higher = more potent) turn out when TAGGCCAACACCAACTTCCTGC was run?
The sensor-assay potency score (higher = more potent) was 0.026.

With TAGCACTACAGTATTTGGCGAC as the sequence, how does the sensor-assay potency score (higher = more potent) read?
The sensor-assay potency score (higher = more potent) was 0.0593.

How did the sensor-assay potency score (higher = more potent) turn out when TTGAACACAATCGAACAGTTGG was run?
Its sensor-assay potency score (higher = more potent) is 0.615.

How did the sensor-assay potency score (higher = more potent) turn out when TAGAATCAAATCTTCAATCAGG was run?
The sensor-assay potency score (higher = more potent) was -0.0994.

Which sensor-assay potency score (higher = more potent) does the source give for TTGAACTTCCTTCCATACTTGC here?
The sensor-assay potency score (higher = more potent) was -0.357.

How did the sensor-assay potency score (higher = more potent) turn out when TTTTTCTGACACTTAGCACTAC was run?
Its sensor-assay potency score (higher = more potent) is -0.019.

biological target: SNAP23; assay: as above; conditions: shRNA

With TTAGTTATGCTATTACATGGGC as the sequence, how does the sensor-assay potency score (higher = more potent) read?
Its sensor-assay potency score (higher = more potent) is -0.215.

Which sensor-assay potency score (higher = more potent) does the source give for TAATGTATCCACCACTGGCTGC here?
The sensor-assay potency score (higher = more potent) was -0.654.

Which sensor-assay potency score (higher = more potent) does the source give for TTATTTGTGGATTTTGAGCATC here?
The sensor-assay potency score (higher = more potent) was -0.871.

TTGGTGTCAGCCTTGTCTGTGA was tested. Which sensor-assay potency score (higher = more potent) did it give?
The sensor-assay potency score (higher = more potent) was 0.24.

With TTAGATACTACATTGCAAGGTG as the sequence, how does the sensor-assay potency score (higher = more potent) read?
Its sensor-assay potency score (higher = more potent) is 0.78.

How did the sensor-assay potency score (higher = more potent) turn out when TAATCTGGTGAGCTCTCTGTTG was run?
Its sensor-assay potency score (higher = more potent) is -0.844.

How did the sensor-assay potency score (higher = more potent) turn out when TATAACTGCAACTTAAATCAAA was run?
Its sensor-assay potency score (higher = more potent) is -0.858.

Which sensor-assay potency score (higher = more potent) does the source give for TTTTACTGAGGTAACAACCTCT here?
Its sensor-assay potency score (higher = more potent) is 0.719.

With TTGGTTGCTGAAGCTGACCATT as the sequence, how does the sensor-assay potency score (higher = more potent) read?
The sensor-assay potency score (higher = more potent) was -0.861.

TTGTTCCTTTTGTTCATCCAGC was tested. Which sensor-assay potency score (higher = more potent) did it give?
The sensor-assay potency score (higher = more potent) was -0.861.

With TTCTTTGTTCTATTACATGGGC as the sequence, how does the sensor-assay potency score (higher = more potent) read?
Its sensor-assay potency score (higher = more potent) is -0.51.

Which sensor-assay potency score (higher = more potent) does the source give for TTGAGTCAGGTTCTCTTCCATT here?
The sensor-assay potency score (higher = more potent) was -1.05.

biological target: SNAPC2; assay: as above; conditions: shRNA

Which sensor-assay potency score (higher = more potent) does the source give for AAGTGACATGAGCAGGTCGAGG here?
The sensor-assay potency score (higher = more potent) was -1.64.

How did the sensor-assay potency score (higher = more potent) turn out when TAGATCTTCTCAAAGTCCACAG was run?
The sensor-assay potency score (higher = more potent) was -0.173.

TCAGCTGCTGAGAGCTCGGGGC was tested. Which sensor-assay potency score (higher = more potent) did it give?
Its sensor-assay potency score (higher = more potent) is -1.02.

For TTATCTTCTCAGCCAGATCCGT, which sensor-assay potency score (higher = more potent) is on record?
The sensor-assay potency score (higher = more potent) was -0.528.

For TATCTTCTCAGCCAGATCCGTC, which sensor-assay potency score (higher = more potent) is on record?
The sensor-assay potency score (higher = more potent) was -0.959.

Which sensor-assay potency score (higher = more potent) does the source give for TCAGGGGACAGATCCCAGCTGC here?
Its sensor-assay potency score (higher = more potent) is -0.373.

TTCAGTGGAGGGACCAGCCGAC was tested. Which sensor-assay potency score (higher = more potent) did it give?
The sensor-assay potency score (higher = more potent) was -0.383.

With AGTACTTGTAGATCTTCTCAAA as the sequence, how does the sensor-assay potency score (higher = more potent) read?
Its sensor-assay potency score (higher = more potent) is -1.85.

Which sensor-assay potency score (higher = more potent) does the source give for TTTCAGTTCGCTGTGCTCGGCC here?
The sensor-assay potency score (higher = more potent) was -0.483.

Which sensor-assay potency score (higher = more potent) does the source give for AAGTACTTGTAGATCTTCTCAA here?
Its sensor-assay potency score (higher = more potent) is 0.257.

Which sensor-assay potency score (higher = more potent) does the source give for TGTAGATCTTCTCAAAGTCCAC here?
The sensor-assay potency score (higher = more potent) was -0.752.

With TTCTCAGCCAGATCCGTCCAGA as the sequence, how does the sensor-assay potency score (higher = more potent) read?
The sensor-assay potency score (higher = more potent) was -0.94.

biological target: SNCG; assay: as above; conditions: shRNA

With TTTGGATGCCACACCCTCCTGT as the sequence, how does the sensor-assay potency score (higher = more potent) read?
Its sensor-assay potency score (higher = more potent) is -0.0802.

How did the sensor-assay potency score (higher = more potent) turn out when TTGGATGCCACACCCTCCTGTT was run?
The sensor-assay potency score (higher = more potent) was -1.09.

TACAACATTCTCCTTGGTCTTG was tested. Which sensor-assay potency score (higher = more potent) did it give?
Its sensor-assay potency score (higher = more potent) is -0.826.

How did the sensor-assay potency score (higher = more potent) turn out when TGCTTGGTCTTTTCCACCGCAC was run?
The sensor-assay potency score (higher = more potent) was -1.01.

With TCTCTTTGGATGCCACACCCTC as the sequence, how does the sensor-assay potency score (higher = more potent) read?
The sensor-assay potency score (higher = more potent) was -1.21.
